For one sequence, binding signal results are on record in PMC7862700, “An all-to-all approach to the identification of sequence-specific readers for epigenetic DNA modifications on cytosine”.

What all share (assay): DAPPL (digital affinity profiling via proximity ligation, sequencing); 10 mM Tris-HCl pH 7.5, 50 mM NaCl, 1 mM DTT, 4% glycerol, room temperature, 30 min; GST-TFs on glutathione beads, 16-mer random dsDNA library, 0.1% formaldehyde crosslink after washing; high values mean tight binding
The target of assay [1] is T1, FEV (Homo sapiens, UniProt Q99581 1-238).
T1 sequence: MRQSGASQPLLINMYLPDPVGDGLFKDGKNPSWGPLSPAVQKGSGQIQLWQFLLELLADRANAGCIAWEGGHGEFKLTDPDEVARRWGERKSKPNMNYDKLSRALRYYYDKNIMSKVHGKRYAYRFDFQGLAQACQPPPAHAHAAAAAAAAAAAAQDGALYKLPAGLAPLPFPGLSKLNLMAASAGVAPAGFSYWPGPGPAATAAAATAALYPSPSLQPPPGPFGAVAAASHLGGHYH
The note with it: protein: recombinant; tags: N-terminal GST; dsDNA, one strand shown. Summed up: (§1)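 Binding signal is given per hexamer as its read frequency for a factor divided by its frequency in the tag-only sample. GST-fused human transcription factors were expressed in yeast, captured on glutathione beads, barcoded with DNA and pooled with that sample, then incubated with 200 nmole of a 16-mer random double-stranded DNA library in Tris/NaCl/DTT/glycerol buffer for 30 min at room temperature. The pools were then washed, crosslinked, proximity-ligated, amplified by PCR and sequenced on an Illumina NextSeq500.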

In assay [2] the target is ETV5 (Homo sapiens, UniProt P41161 1-510). The note with it: protein: recombinant; tags: N-terminal GST; dsDNA, one strand shown. Put shortly:
as §1

Assay [3] has as its target HSF1 (Homo sapiens, UniProt Q00613 1-529). The note with it: protein: recombinant; tags: N-terminal GST; chain copies: 3; dsDNA, one strand shown. Put shortly: as §1
Assay [4] has as its target T2, SPIC (Homo sapiens, UniProt Q8N5J4 1-248).
T2 sequence: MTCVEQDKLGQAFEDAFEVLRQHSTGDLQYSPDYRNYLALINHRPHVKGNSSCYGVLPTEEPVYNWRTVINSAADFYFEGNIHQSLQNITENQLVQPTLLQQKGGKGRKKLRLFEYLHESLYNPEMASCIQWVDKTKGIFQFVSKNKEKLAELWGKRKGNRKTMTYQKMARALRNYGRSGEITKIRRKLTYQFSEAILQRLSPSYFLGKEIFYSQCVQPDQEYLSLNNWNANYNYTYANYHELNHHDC
The note with it: protein: recombinant; tags: N-terminal GST; dsDNA, one strand shown. Summed up: as §1

The target of assay [5] is ELF4 (Homo sapiens, UniProt Q99607 1-663). The conditions noted are these: protein: recombinant; tags: N-terminal GST; dsDNA, one strand shown. Put shortly: as §1
The target of assay [6] is T3, ELK4 (Homo sapiens, UniProt P28324-2 1-405).
T3 sequence: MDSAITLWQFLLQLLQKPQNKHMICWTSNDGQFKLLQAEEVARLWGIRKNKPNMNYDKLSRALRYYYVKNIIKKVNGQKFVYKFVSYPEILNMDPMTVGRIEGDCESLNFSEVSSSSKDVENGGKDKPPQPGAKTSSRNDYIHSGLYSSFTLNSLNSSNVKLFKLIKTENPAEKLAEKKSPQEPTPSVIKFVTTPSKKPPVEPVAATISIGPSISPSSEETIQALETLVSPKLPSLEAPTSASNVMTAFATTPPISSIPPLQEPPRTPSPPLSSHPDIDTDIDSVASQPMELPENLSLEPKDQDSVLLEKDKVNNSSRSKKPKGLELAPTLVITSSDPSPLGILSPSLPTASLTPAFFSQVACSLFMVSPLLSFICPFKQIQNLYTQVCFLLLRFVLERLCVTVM
The note with it: protein: recombinant; tags: N-terminal GST; dsDNA, one strand shown. Put shortly:
as §1

In assay [7] the target is T4, ETV2 (Homo sapiens, UniProt O00321 1-342).
T4 sequence: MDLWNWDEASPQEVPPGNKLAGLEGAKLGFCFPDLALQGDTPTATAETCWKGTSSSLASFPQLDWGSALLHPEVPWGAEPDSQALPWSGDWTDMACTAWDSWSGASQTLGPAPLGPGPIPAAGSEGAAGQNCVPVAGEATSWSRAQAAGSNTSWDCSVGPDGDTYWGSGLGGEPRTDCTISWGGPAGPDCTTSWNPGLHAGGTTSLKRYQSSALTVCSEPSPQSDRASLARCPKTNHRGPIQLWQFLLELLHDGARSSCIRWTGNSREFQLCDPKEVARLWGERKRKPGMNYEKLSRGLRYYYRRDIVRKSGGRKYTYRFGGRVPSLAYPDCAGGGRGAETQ
The conditions noted are these: protein: recombinant; tags: N-terminal GST; dsDNA, one strand shown. Put shortly: as §1

The target in assay [8] is T5, ELF3 (Homo sapiens, UniProt P78545 1-371).
T5 sequence: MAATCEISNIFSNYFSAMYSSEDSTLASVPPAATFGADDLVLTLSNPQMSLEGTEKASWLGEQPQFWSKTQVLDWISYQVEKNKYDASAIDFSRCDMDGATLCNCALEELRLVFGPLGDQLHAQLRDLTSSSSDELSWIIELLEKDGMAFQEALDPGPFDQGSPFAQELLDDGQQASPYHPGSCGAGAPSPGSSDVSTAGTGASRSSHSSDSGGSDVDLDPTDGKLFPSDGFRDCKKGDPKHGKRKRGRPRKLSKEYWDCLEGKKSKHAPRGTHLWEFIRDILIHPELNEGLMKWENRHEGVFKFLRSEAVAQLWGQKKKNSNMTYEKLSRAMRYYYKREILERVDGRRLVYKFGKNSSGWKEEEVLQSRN
The note with it: protein: recombinant; tags: N-terminal GST; dsDNA, one strand shown. Summed up:
as §1

The target of assay [9] is CRX (Homo sapiens, UniProt O43186 1-299). The note with it: protein: recombinant; tags: N-terminal GST; dsDNA, one strand shown. Summed up:
as §1

For assay [10], the target named is ETV1 (Homo sapiens, UniProt P50549 1-477). The conditions noted are these: protein: recombinant; tags: N-terminal GST; dsDNA, one strand shown. Put shortly: as §1
Assay [11] deals with T6, ERF (Homo sapiens, UniProt P50548 1-548).
T6 sequence: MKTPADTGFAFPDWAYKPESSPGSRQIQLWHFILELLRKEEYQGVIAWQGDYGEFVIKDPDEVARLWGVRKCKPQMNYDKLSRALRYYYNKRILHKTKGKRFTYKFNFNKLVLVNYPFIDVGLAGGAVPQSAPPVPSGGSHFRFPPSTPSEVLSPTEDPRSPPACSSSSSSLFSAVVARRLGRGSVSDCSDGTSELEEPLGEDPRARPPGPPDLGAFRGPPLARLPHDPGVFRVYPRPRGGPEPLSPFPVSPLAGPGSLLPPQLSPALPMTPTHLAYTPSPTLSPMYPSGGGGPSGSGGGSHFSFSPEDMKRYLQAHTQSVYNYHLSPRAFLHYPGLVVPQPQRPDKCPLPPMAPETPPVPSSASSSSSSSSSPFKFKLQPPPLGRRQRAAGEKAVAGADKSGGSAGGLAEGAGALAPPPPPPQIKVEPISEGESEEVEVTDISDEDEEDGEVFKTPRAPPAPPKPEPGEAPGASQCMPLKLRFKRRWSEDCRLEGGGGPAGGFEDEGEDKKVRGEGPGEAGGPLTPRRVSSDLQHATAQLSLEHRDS
The conditions noted are these: protein: recombinant; tags: N-terminal GST; dsDNA, one strand shown. Put shortly: as §1

Assay [12] addresses T7, ETV3L (Homo sapiens, UniProt Q6ZN32 1-361).
T7 sequence: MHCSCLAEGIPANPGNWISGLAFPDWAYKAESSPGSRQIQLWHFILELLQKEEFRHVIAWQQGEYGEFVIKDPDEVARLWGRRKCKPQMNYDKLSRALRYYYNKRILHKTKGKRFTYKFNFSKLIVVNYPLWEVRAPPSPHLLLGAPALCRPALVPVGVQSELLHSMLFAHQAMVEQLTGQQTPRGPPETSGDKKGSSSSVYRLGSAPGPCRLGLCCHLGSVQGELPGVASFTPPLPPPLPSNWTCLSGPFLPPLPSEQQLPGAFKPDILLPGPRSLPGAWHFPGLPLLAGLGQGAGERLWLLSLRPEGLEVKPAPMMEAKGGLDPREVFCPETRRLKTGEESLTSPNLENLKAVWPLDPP
The note with it: protein: recombinant; tags: N-terminal GST; dsDNA, one strand shown. Put shortly:
as §1

For assay [13], the target named is T8, ETS2 (Homo sapiens, UniProt P15036 1-469).
T8 sequence: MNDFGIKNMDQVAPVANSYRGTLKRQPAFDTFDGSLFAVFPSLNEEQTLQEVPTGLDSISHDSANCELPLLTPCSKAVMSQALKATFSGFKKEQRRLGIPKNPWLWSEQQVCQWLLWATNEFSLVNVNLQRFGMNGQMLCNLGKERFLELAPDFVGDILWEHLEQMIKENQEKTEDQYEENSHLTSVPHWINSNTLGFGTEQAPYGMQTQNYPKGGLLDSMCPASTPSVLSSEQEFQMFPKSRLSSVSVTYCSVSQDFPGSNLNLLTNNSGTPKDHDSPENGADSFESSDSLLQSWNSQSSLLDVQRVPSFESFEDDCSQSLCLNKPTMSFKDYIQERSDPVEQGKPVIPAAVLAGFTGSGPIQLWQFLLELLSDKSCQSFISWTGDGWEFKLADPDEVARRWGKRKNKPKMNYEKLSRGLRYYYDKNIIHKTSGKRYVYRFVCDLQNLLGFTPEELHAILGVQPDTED
The conditions noted are these: protein: recombinant; tags: N-terminal GST; dsDNA, one strand shown. Put shortly: as §1

The target of assay [14] is T9, SPDEF (Homo sapiens, UniProt O95238 1-335).
T9 sequence: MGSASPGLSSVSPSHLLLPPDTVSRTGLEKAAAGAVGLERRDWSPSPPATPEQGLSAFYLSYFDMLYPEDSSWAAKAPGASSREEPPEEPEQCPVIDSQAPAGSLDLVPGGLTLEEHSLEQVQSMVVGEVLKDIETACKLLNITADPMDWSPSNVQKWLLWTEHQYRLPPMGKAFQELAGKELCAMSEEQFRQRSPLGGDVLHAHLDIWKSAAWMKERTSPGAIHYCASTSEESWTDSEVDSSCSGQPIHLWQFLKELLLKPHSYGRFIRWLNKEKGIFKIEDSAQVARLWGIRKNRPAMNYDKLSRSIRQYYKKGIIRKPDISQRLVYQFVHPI
The conditions noted are these: protein: recombinant; tags: N-terminal GST; dsDNA, one strand shown. Summed up:
as §1

Assay [15] deals with T10, ETV7 (Homo sapiens, UniProt Q9Y603 1-341).
T10 sequence: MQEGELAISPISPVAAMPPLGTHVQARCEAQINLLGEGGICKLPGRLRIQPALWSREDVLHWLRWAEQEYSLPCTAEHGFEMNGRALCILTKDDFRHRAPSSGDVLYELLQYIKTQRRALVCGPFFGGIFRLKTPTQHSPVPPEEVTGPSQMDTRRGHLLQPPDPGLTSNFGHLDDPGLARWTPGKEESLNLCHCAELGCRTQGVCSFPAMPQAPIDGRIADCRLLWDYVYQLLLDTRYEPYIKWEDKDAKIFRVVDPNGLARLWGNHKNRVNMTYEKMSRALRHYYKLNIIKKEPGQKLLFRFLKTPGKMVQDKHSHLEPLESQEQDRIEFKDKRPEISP
The conditions noted are these: protein: recombinant; tags: N-terminal GST; dsDNA, one strand shown. Summed up:
as §1

Assay [16] concerns the target T11, ELF5 (Homo sapiens, UniProt Q9UKW6-2 1-255).
T11 sequence: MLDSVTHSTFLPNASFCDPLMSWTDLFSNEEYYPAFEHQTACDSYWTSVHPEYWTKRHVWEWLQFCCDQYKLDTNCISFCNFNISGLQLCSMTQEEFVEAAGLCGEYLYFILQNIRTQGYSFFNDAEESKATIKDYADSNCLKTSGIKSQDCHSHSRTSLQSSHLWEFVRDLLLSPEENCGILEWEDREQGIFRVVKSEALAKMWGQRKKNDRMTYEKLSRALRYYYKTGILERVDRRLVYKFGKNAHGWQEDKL
The conditions noted are these: protein: recombinant; tags: N-terminal GST; dsDNA, one strand shown. Put shortly: as §1

The target of assay [17] is T12, ETV3 (Homo sapiens, UniProt P41162-2 1-143).
T12 sequence: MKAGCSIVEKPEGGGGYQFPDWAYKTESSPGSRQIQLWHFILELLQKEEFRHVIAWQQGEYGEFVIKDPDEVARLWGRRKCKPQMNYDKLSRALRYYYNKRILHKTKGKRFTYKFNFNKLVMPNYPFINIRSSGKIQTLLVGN
The note with it: protein: recombinant; tags: N-terminal GST; dsDNA, one strand shown. Put shortly: as §1

Assay [18] addresses ETV6 (Homo sapiens, UniProt P41212 1-452). The note with it: protein: recombinant; tags: N-terminal GST; dsDNA, one strand shown. Summed up:
as §1

Sequence of ETV5 (P41161 whole entry): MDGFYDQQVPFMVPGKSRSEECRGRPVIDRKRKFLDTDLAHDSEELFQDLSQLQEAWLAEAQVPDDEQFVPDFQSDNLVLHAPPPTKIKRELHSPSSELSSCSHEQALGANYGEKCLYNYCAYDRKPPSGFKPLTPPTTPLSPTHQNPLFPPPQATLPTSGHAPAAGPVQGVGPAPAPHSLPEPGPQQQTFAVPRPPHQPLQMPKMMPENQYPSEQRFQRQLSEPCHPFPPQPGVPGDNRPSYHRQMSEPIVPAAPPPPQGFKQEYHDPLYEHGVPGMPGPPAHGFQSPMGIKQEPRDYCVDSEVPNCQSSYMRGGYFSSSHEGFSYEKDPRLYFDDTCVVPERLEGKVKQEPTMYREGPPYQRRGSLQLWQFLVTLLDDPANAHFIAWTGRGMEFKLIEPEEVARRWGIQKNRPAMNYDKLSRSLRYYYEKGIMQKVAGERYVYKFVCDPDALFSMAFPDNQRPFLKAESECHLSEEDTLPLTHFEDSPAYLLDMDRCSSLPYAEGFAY
Sequence of ETV1 (P50549 whole entry): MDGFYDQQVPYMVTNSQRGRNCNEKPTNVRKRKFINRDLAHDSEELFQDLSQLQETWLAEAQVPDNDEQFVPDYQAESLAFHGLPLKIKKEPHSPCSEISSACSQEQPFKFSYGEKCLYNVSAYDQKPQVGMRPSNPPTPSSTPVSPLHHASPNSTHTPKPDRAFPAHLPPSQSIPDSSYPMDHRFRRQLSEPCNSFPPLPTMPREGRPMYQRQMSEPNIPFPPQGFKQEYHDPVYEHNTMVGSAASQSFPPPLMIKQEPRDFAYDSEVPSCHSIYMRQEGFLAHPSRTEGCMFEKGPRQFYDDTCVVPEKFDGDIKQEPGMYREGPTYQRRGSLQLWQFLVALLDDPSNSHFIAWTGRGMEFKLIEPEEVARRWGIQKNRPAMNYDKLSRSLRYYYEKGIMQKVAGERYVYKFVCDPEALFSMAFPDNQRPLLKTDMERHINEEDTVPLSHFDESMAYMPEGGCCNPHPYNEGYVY
Sequence of CRX (O43186 whole entry): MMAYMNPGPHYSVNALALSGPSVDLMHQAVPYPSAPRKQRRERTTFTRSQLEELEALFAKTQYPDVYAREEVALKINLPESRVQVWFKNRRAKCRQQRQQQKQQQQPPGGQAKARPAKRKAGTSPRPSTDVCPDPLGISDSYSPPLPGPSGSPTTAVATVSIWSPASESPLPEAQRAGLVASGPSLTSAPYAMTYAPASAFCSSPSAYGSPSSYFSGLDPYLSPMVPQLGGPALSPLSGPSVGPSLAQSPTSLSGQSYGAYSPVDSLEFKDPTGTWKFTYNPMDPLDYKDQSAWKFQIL
Sequence of HSF1 (Q00613 whole entry): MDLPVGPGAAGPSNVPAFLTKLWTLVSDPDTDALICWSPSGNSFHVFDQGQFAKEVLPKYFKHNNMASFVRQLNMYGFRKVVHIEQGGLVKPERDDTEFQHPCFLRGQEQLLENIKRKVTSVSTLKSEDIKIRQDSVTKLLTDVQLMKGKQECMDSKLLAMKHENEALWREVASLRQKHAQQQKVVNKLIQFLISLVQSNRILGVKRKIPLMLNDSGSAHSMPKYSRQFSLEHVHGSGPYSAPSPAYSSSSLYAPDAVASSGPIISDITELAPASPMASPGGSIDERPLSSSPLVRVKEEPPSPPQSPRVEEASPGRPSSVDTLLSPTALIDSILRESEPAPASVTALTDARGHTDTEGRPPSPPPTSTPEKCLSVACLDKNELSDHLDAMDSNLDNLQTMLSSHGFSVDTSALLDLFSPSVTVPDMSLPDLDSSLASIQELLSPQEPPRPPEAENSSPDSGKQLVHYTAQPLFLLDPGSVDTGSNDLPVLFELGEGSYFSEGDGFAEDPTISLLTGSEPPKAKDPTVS
Sequence of ETV6 (P41212 whole entry): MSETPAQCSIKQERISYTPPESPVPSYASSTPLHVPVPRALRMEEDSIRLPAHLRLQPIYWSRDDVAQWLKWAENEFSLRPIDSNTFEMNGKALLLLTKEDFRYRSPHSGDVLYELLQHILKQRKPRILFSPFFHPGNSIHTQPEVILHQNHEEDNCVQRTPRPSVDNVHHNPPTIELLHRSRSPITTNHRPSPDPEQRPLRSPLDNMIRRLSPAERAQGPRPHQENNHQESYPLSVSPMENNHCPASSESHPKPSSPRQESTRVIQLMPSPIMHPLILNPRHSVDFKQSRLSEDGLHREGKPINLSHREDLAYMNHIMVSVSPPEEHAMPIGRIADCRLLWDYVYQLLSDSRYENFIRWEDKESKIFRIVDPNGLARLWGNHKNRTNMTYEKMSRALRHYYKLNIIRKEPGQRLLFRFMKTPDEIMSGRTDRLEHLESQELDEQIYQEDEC
Sequence of ELF4 (Q99607 whole entry): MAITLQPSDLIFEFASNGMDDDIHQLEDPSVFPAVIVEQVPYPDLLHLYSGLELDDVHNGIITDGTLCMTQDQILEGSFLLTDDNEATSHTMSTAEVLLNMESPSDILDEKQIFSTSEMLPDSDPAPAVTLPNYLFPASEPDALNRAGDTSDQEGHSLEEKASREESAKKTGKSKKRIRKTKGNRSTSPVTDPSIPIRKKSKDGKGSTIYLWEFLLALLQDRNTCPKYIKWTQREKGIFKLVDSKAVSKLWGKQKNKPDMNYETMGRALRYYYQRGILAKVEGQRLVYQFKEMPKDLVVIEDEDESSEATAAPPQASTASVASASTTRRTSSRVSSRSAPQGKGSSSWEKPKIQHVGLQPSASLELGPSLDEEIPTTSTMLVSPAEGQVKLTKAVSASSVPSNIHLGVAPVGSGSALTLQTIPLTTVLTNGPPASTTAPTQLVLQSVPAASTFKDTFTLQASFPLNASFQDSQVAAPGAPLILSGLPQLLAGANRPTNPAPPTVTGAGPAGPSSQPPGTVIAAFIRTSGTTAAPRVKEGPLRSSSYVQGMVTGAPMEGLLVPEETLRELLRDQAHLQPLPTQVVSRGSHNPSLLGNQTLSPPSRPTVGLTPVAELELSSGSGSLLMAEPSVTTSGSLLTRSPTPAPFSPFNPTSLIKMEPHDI

As to CGTATA, the binding signal is 1.04 fold enrichment (6-mer frequency, TF over GST control) in [1]; 1.15 fold enrichment (6-mer frequency, TF over GST control) in assay [2]; 1.03 fold enrichment (6-mer frequency, TF over GST control) in [3]; 1.19 fold enrichment (6-mer frequency, TF over GST control) in assay [4]; 1.13 fold enrichment (6-mer frequency, TF over GST control) in assay [5]; 1.07 fold enrichment (6-mer frequency, TF over GST control) in assay [6]. The binding signal in assay [7] is 1.12 fold enrichment (6-mer frequency, TF over GST control); in assay [8] it was 1.24 fold enrichment (6-mer frequency, TF over GST control); in assay [9] it was 1.07 fold enrichment (6-mer frequency, TF over GST control); in [10], 1.19 fold enrichment (6-mer frequency, TF over GST control); in [11], 1.13 fold enrichment (6-mer frequency, TF over GST control); in assay [12] it was 1.1 fold enrichment (6-mer frequency, TF over GST control). Moreover, the binding signal in assay [13] is 1.11 fold enrichment (6-mer frequency, TF over GST control); in [14], 1.21 fold enrichment (6-mer frequency, TF over GST control); in assay [15] it was 1.15 fold enrichment (6-mer frequency, TF over GST control); in assay [16], 1.16 fold enrichment (6-mer frequency, TF over GST control); in [17], 1.18 fold enrichment (6-mer frequency, TF over GST control); in assay [18] it was 1.08 fold enrichment (6-mer frequency, TF over GST control).
